Measurements published in the supplement of paper PMC3334620.
In all, about 33,000 sequences were measured (“E-score (-0.5 to 0.5)”: median about -0.032, highest 2% from about 0.36 on). The full list was thinned out, with the highest values kept by preference.

Molecular target: T1, Sko1 (UniProt Q02100)
T1 sequence: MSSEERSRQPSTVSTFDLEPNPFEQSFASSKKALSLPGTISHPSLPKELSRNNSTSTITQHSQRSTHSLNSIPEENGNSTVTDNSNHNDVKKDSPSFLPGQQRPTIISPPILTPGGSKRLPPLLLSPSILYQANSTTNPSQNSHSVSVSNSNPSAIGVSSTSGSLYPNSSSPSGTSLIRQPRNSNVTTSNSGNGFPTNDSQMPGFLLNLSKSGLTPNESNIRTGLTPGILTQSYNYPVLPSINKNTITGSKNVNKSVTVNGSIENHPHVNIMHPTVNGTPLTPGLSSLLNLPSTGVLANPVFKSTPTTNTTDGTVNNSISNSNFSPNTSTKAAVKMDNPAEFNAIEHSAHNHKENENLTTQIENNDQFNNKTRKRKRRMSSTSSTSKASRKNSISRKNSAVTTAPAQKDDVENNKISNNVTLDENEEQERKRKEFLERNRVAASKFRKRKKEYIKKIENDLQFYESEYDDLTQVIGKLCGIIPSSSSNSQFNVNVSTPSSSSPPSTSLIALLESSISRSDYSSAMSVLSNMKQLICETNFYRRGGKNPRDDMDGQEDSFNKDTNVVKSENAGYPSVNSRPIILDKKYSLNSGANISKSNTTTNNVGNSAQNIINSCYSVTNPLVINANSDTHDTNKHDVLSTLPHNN
Assay: PBM E-score (8-mer binding enrichment) (E-score (-0.5 to 0.5)); higher = stronger / more preferred TF binding
Conditions: protein concentration: 200 nM; construct: GST-full length
Experimental: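 Universal 'all 10-mer' protein binding microarrays (Agilent AMADID 015681) probed with GST-tagged S. cerevisiae TFs (full-length or DBD) made by in vitro transcription/translation (PURExpress), about 100-200 nM. Bound TF was detected with fluorescent anti-GST. Each ungapped 8-mer (which stands for itself and its reverse complement) is scored by the PBM enrichment score (E-score), a modified Wilcoxon-Mann-Whitney statistic from -0.5 to +0.5, computed with the Universal PBM Analysis Suite. Scale: above 0.35 generally sequence-specific binding.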

Row | Sequence | PBM E-score
1 | AGTATTAA | 0.261
2 | GTCTCAAA | -0.0308
3 | TACGTCAA | 0.479
4 | GACGTAAA | 0.456
5 | CCGCTCCG | -0.269
6 | ACGCAATC | 0.411
7 | AGGTATAG | -0.141
8 | ATAATATA | 0.268
9 | CCAGAGAC | -0.251
10 | AAGACGTA | 0.454
11 | GGCTTCCA | -0.218
12 | CCACGTCA | 0.477
13 | TACTGAAA | 0.219
14 | GAAACCCC | -0.221
15 | ACGCAATA | 0.45
16 | CTTTGGAA | -0.0181
17 | GTCACGCA | 0.25
18 | CGAATGAC | 0.351
19 | ACACGTGT | 0.407
20 | CTTACGCC | 0.193
21 | GTGCCTCA | -0.118
22 | GACATCAA | 0.275
23 | ACGCCACC | 0.0629
24 | AGAATACG | 0.304
25 | AAGTACGT | 0.44

Row | Sequence | PBM E-score
26 | CTGACGAA | 0.373
27 | CGATGCAC | -0.0249
28 | ATACGCAT | 0.375
29 | CACGCACG | 0.204
30 | CGCAGCTC | -0.0758
31 | GTAACGCA | 0.217
32 | ACACGGAG | -0.13
33 | AGGTGATG | 0.087
34 | CAGTATGC | -0.0805
35 | AAGTAGAT | -0.00622
36 | GCACGTGC | 0.296
37 | ATGTGTGG | -0.144
38 | ACCGAGGC | -0.319
39 | GACACTTA | -0.00276
40 | GGTAATTA | 0.239
41 | GATCGTCA | 0.321
42 | AGTAGGAA | -0.0265
43 | AGTCACCA | -0.269
44 | ATTGCGTG | 0.419
45 | AAGTAACG | 0.0665
46 | CCGACCAC | -0.182
47 | GCTTACGA | 0.238
48 | ATTTCAAC | 0.0828
49 | AAGTCACG | 0.126
50 | ACCCGTCG | -0.238

Row | Sequence | PBM E-score
51 | GTACGTAA | 0.487
52 | TGACATCA | 0.466
53 | ATATGACG | 0.477
54 | ACGTGCCG | 0.243
55 | GGCCGTCA | -0.184
56 | ATAATTAA | 0.285
57 | ATGATGAA | 0.321
58 | AGGTTTTG | -0.0965
59 | CCCGTAAA | -0.102
60 | AAGGATGG | 0.00772
61 | GCGTACGC | 0.269
62 | ACCTGTAT | -0.105
63 | AGCGTGAT | 0.147
64 | ATACGTTA | 0.436
65 | AATGACGG | 0.388
66 | CACGTCCC | 0.00358
67 | AAATCATA | 0.204
68 | AAGATGAC | 0.337
69 | AGTAATCC | 0.0657
70 | ATTATGTA | 0.398
71 | CACTACCA | -0.029
72 | ACGTGTAG | 0.367
73 | CGGAAGGA | -0.178
74 | ATGTATTG | 0.196
75 | ATCATACC | 0.171

Row | Sequence | PBM E-score
76 | GTGACATA | 0.381
77 | CACGTGGA | 0.315
78 | AGCACGTG | 0.397
79 | GCTCTAAA | 0.0432
80 | ACCTACGT | 0.444
81 | AGAGCAGC | -0.173
82 | GCGACGCA | 0.128
83 | ATACCTGC | -0.102
84 | ACTTGAAA | 0.0359
85 | CCGCAACC | -0.2
86 | CGCGGTTA | -0.0722
87 | CAGTGACC | -0.18
88 | TCCGAACA | -0.124
89 | CATCGAGA | 0.0586
90 | GAGCAGGA | -0.112
91 | AAACGTTT | 0.275
92 | CCGTCAAC | -0.0749
93 | GTTTTCTA | 0.201
94 | GTACGCGA | 0.277
95 | CATACCCA | 0.108
96 | GCACAGGC | -0.115
97 | GCAAGTCA | 0.00337
98 | GTGTCCCA | -0.0921
99 | ATCACGTA | 0.465
100 | AATGACTA | 0.0941

Row | Sequence | PBM E-score
101 | CCGCAATC | -0.102
102 | AGTCACAC | -0.0301
103 | CGTTACGA | 0.349
104 | AGTCGTCC | -0.114
105 | ACGTTATC | 0.413
106 | CAGATCTC | -0.196
107 | ACACGCAT | 0.219
108 | GTTTTGTA | 0.262
109 | ACGACGGG | 0.0518
110 | GCATCATA | 0.366
111 | ACTACGTA | 0.484
112 | AACGCAAG | 0.0717
113 | ACGATGAC | 0.336
114 | CCGTGTAG | -0.181
115 | CATGCGTC | 0.161
116 | GTTTAAGA | -0.0752
117 | ACAAGGGT | -0.0251
118 | AGACGTAA | 0.447
119 | ATGATCTG | 0.151
120 | TCGTACAA | 0.206
121 | TACACGTA | 0.453
122 | ACGTCCAA | 0.288
123 | AACTGAAG | 0.0972
124 | CCTACCGA | -0.168
125 | CCGTATCG | -0.171

Row | Sequence | PBM E-score
126 | ACGAGTCC | -0.0325
127 | CTTCCTAC | -0.225
128 | CTAACGTA | 0.374
129 | GTAGGCTA | 0.0728
130 | ATAACCAT | 0.057
131 | ACAATACG | 0.386
132 | AGAGCGAT | -0.16
133 | CCGTGTTA | -0.0886
134 | ACGTGGAT | 0.398
135 | CATCGTCC | 0.0258
136 | CCGAACTC | -0.125
137 | GGGATAGA | -0.0751
138 | ATTAAGCG | 0.0319
139 | ATGTCAGC | 0.129
140 | AAGGCACG | 0.132
141 | AGTATTAC | 0.331
142 | ACGTGCCA | 0.396
143 | CTGACGCA | 0.403
144 | ACTGCAAC | -0.0632
145 | ACGCGGAA | 0.0704
146 | AAGTGTCT | -0.135
147 | CCGTATCC | -0.133
148 | AACGACGA | 0.166
149 | CTGTCATA | 0.141
150 | CGCGACGA | 0.125

Row | Sequence | PBM E-score
151 | AACCGCGC | -0.0849
152 | TACGGCTA | -0.0295
153 | TATACGAA | 0.301
154 | ATAATGAG | 0.114
155 | GCAACCGC | -0.139
156 | ACGTATAA | 0.457
157 | CGTAACAG | 0.374
158 | ACGTCTGA | 0.339
159 | AGACTACA | -0.158
160 | ATAACGTA | 0.461
161 | ACGTATTG | 0.464
162 | CGTGAATC | 0.13
163 | AGACGTTA | 0.283
164 | GGGACGTA | 0.319
165 | CGTAGAGC | 0.116
166 | AAGCACGG | -0.00706
167 | GAACGTCA | 0.456
168 | AGTCAACA | 0.0814
169 | CCTAGGCA | -0.257
170 | ATGACGGG | 0.338
171 | CAATGACC | 0.0293
172 | AGGCTGCC | -0.341
173 | ACAATAGC | -0.0393
